7 molecules from PubChem BioAssay (NCI) can be followed below.

Among the test systems are NCI-H23 lung; NCI-H226 lung; HOP-62 NSCLC; NCI-H460 lung; HOP-92 NSCLC; NCI-H522 lung; A549/ATCC NSCLC; 786-0 renal; COLO 205 colon; DU-145 prostate; K-562 leukemia; MALME-3M melanoma; MDA-MB-231 breast; RXF 393 renal; SF-268 CNS; SF-295 CNS; SF-539 CNS; UACC-257 melanoma; M14 melanoma; NCI-H322M lung.
Holding throughout (assay): NCI-60 one-dose screen, 48 h (100 = growth as untreated, 0 = no growth, -100 = all killed)
What all share (conditions): 10 µM unless noted

Values joined by “and” are separate entries in the source; they are usually repeats but may differ in a detail not shown here. Equal values may be shown once. This is part of a sample that, as a whole, favours compounds with a hit. Of some 83,000 tested, about 20% had one in any assay.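 Negative percent growth values reflect cell death: -40 means 40% of the cells present at the start died, and -100 means all died.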 Active and inactive are the calls of the source. How the source made its calls: active means growth percent below 10; inactive means the rest.

On to `C1=C(c2ccccc2)C(c2ccc(OCCN3CCCCC3)cc2)Oc2ccccc21` (stereo not drawn), for which the growth with NCI-H23 lung is 58.4% (inactive); in the experiment with NCI-H226 lung, 74.4% (inactive); with HOP-62 NSCLC, 60.5% (inactive); with NCI-H460 lung, -20.2% (active); in the experiment on HOP-92 NSCLC it was 59.3% (inactive); in the experiment on NCI-H522 lung it was 24.7% (inactive). The growth in the experiment with A549/ATCC NSCLC was 59.2% (inactive); with 786-0 renal it was 55.6% (inactive); in the experiment on COLO 205 colon it was -55.1% (active); in the experiment on DU-145 prostate, 77.1% (inactive); with K-562 leukemia it was 10.8% (inactive); in the experiment on MALME-3M melanoma, 2.37% (active). Further, the growth was 48.4% (inactive) in the experiment on MDA-MB-231 breast; 20.4% (inactive) with RXF 393 renal; 62.2% (inactive) in the experiment with SF-268 CNS; 52.7% (inactive) in the experiment on SF-295 CNS; 71.8% (inactive) with SF-539 CNS; -40.6% (active) in the experiment on UACC-257 melanoma. Moreover, the growth in the experiment with M14 melanoma is -58% (active).

In the case of `O=C(Oc1cccc2cccnc12)c1ccccc1`, the growth was 94.3% (inactive) and 103% (inactive) in the experiment with NCI-H23 lung; 110% (inactive) and 102% (inactive) in the experiment on NCI-H226 lung; 98.8% (inactive) and 106% (inactive) in the experiment on HOP-62 NSCLC; 87.1% (inactive) and 109% (inactive) with NCI-H460 lung; -4.17% (active) and 98.3% (inactive) in the experiment with NCI-H522 lung; 100% (inactive) and 103% (inactive) in the experiment with A549/ATCC NSCLC. Besides, the growth in the experiment with 786-0 renal is 100% (inactive) and 107% (inactive); in the experiment on DU-145 prostate, 92.9% (inactive) and 107% (inactive); in the experiment with K-562 leukemia, 48.5% (inactive); in the experiment on MALME-3M melanoma it was 89.8% (inactive) and 99% (inactive); in the experiment on MDA-MB-231 breast, 84.5% (inactive) and 104% (inactive); in the experiment on RXF 393 renal, 99.5% (inactive) and 108% (inactive). Besides, the growth with SF-268 CNS is 87.1% (inactive) and 102% (inactive); in the experiment with SF-295 CNS it was 97.5% (inactive) and 98.7% (inactive); with SF-539 CNS, 97.9% (inactive) and 106% (inactive); with UACC-257 melanoma, 86% (inactive) and 96.8% (inactive); in the experiment with M14 melanoma, 83.2% (inactive) and 96.9% (inactive).

`Cn1c2ccccc2c2nnc(N/N=C/c3ccccn3)nc21`: the growth in the experiment with NCI-H23 lung is 19.3% (inactive); in the experiment on NCI-H226 lung, 5.03% (active); in the experiment with HOP-62 NSCLC, 4.96% (active); in the experiment on NCI-H460 lung, -11.5% (active); in the experiment on HOP-92 NSCLC, 14.5% (inactive); with NCI-H522 lung, 18.2% (inactive). In addition, the growth in the experiment with A549/ATCC NSCLC is 21.1% (inactive); in the experiment with 786-0 renal, -21.6% (active); in the experiment with COLO 205 colon, -8.79% (active); in the experiment with DU-145 prostate, 13.7% (inactive); in the experiment with K-562 leukemia, 10.2% (inactive); in the experiment on MALME-3M melanoma it was -34.1% (active). The growth is 56.2% (inactive) with MDA-MB-231 breast; 6.74% (active) with SF-268 CNS; -25.3% (active) in the experiment on SF-295 CNS; -35.9% (active) in the experiment with SF-539 CNS; 7.22% (active) in the experiment with UACC-257 melanoma; -42.1% (active) in the experiment on M14 melanoma.

On to `O=C(CC1(O)C(=O)Nc2c(Cl)ccc(Cl)c21)c1ccc(Cl)cc1Cl` (stereo not drawn), for which the growth with NCI-H23 lung is 101% (inactive); with NCI-H226 lung, 97.6% (inactive); with NCI-H322M lung, 108% (inactive); with HOP-62 NSCLC, 70.2% (inactive); with NCI-H460 lung, 108% (inactive); in the experiment on NCI-H522 lung it was 76.2% (inactive). Moreover, the growth with A549/ATCC NSCLC is 91.4% (inactive); in the experiment with 786-0 renal, 102% (inactive); in the experiment on DU-145 prostate, 103% (inactive); with K-562 leukemia, 93.6% (inactive); with MALME-3M melanoma, 100% (inactive); in the experiment on MDA-MB-231 breast, 109% (inactive). The growth with RXF 393 renal was 94.5% (inactive); with SF-268 CNS it was 97.4% (inactive); in the experiment with SF-295 CNS, 100% (inactive); with SF-539 CNS, 103% (inactive); in the experiment on UACC-257 melanoma, 78.8% (inactive); in the experiment with M14 melanoma, 89.2% (inactive).

Regarding `Nc1nc(N)c2nc(CNc3ccc(C(=O)NC(CCC(=O)O)C(=O)O)cc3)cnc2n1` (stereo not drawn), the growth in the experiment on NCI-H23 lung is 24.8% (inactive) and 22.4% (inactive); in the experiment on NCI-H226 lung, 60.5% (inactive) and 52% (inactive); in the experiment with HOP-62 NSCLC, 39.1% (inactive) and 11.7% (inactive); in the experiment on NCI-H460 lung, 15.2% (inactive) and 12.2% (inactive); in the experiment with HOP-92 NSCLC, 69.9% (inactive) and 43.7% (inactive); in the experiment with NCI-H522 lung, 35% (inactive) and 38.7% (inactive). The growth with A549/ATCC NSCLC is 28.7% (inactive) and 36.9% (inactive); with 786-0 renal, 13.9% (inactive) and 8.47% (active); with COLO 205 colon, 56.1% (inactive) and 32.8% (inactive); in the experiment with DU-145 prostate, 28.2% (inactive) and 21.8% (inactive); with K-562 leukemia, 18.7% (inactive) and 32% (inactive); with MALME-3M melanoma, 47.8% (inactive) and 48.3% (inactive). Besides, the growth was 78.1% (inactive) and 60.1% (inactive) in the experiment on MDA-MB-231 breast; 48% (inactive) and 76.4% (inactive) in the experiment on RXF 393 renal; 26.6% (inactive) and 27.3% (inactive) with SF-268 CNS; 26% (inactive) and 12.9% (inactive) in the experiment with SF-295 CNS; 21.3% (inactive) and 18.4% (inactive) in the experiment on SF-539 CNS; 57.8% (inactive) and 52.2% (inactive) with UACC-257 melanoma. For the same molecule, the growth in the experiment with M14 melanoma is 10.8% (inactive) and 9.2% (active).

As to `Cc1ccc2nc(C[n+]3ccc4ccccc4c3)ccc2c1`, the growth was 68.9% (inactive) with NCI-H226 lung; 97.6% (inactive) in the experiment with NCI-H322M lung; 69.9% (inactive) with HOP-62 NSCLC; 55% (inactive) with NCI-H460 lung; 28% (inactive) in the experiment on HOP-92 NSCLC; 47.1% (inactive) in the experiment on NCI-H522 lung. For the same molecule, the growth in the experiment on A549/ATCC NSCLC is 51.7% (inactive); with 786-0 renal, 92.2% (inactive); in the experiment on COLO 205 colon, 27.3% (inactive); in the experiment on DU-145 prostate, 76% (inactive); in the experiment with K-562 leukemia, 44.2% (inactive); in the experiment with MALME-3M melanoma, 61.2% (inactive). The growth with MDA-MB-231 breast was 73.5% (inactive); with RXF 393 renal it was 93.6% (inactive); with SF-268 CNS it was 70.4% (inactive); with SF-295 CNS, 59% (inactive); in the experiment with SF-539 CNS, 71.9% (inactive); in the experiment on UACC-257 melanoma, 24.9% (inactive). Also, in the experiment with M14 melanoma, the growth is 45.8% (inactive).

Turning to `CCN(CC)CC(C)(C)C(=O)/C=C/c1ccc(Cl)c(Cl)c1`, the growth with NCI-H23 lung was 7.58% (active); in the experiment with NCI-H226 lung, -15.3% (active); with HOP-62 NSCLC, 46.1% (inactive); with NCI-H460 lung it was -9.28% (active); in the experiment with NCI-H522 lung it was -48.3% (active); in the experiment on A549/ATCC NSCLC, 33.3% (inactive). In addition, the growth in the experiment with 786-0 renal was -60.2% (active); in the experiment with COLO 205 colon, -53.4% (active); in the experiment on DU-145 prostate it was -61.6% (active); in the experiment on K-562 leukemia, 1.04% (active); with MALME-3M melanoma it was -52.7% (active); in the experiment on MDA-MB-231 breast, -48.8% (active). Moreover, the growth in the experiment with RXF 393 renal was -81.9% (active); in the experiment on SF-268 CNS it was -0.0402% (active); with SF-295 CNS, 48.1% (inactive); with SF-539 CNS it was -50.4% (active); with UACC-257 melanoma, -5.04% (active); in the experiment with M14 melanoma it was -43.5% (active).
